Activity calls are given as the source filed them. Rule for the calls: active = hit-call score of the fitted dose curve at least 0.9, where 1 is the maximum; inactive = score below 0.9.
Experiments:
[1] = biological target: Transcription factor E2F1 (Homo sapiens) (UniProt Q01094); assay: ATG_E2F_CIS: Attagene CIS-FACTORIAL HepG2 Assay for human E2F Transcription Factor 1 (AID 2282935); conditions: HepG2 Attagene cis-reporter, E2F reporter RNA transcripts; actives raise or lower the signal
Outline: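 Gain or loss of reporter transcript, fitted against DMSO, reflects E2F1-driven transcription. Transiently transfected HepG2 dosed 24 h before RNA isolation. Quantified by fluorescent RT-PCR products separated by capillary electrophoresis.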

[2] = ATG_E_Box_CIS: Attagene CIS-FACTORIAL HepG2 Assay for human Enhancer Box (E-box) (AID 2282936); conditions: HepG2 E-box cis-reporter transcription, actives raise or lower the signal
Outline: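 E-box-driven reporter transcripts measured in transiently transfected HepG2 after 24 h exposure: RNA reverse-transcribed, PCR-amplified, fluorescently labelled, digested and resolved by capillary electrophoresis. Gain or loss relative to DMSO.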

[3] = ATG_M_61_CIS: Attagene CIS-FACTORIAL HepG2 Assay for M61 Transcription Factor (Internal Marker) (AID 2282937); conditions: HepG2 Attagene CIS-FACTORIAL M61 internal marker reporter; actives raise or lower the signal
Outline: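 HepG2 cells transiently transfected with multiplexed cis-promoter reporter units reporting endogenous transcription factor activity, measured 24 h after dosing. Reporter mRNA quantified by RT-PCR and capillary electrophoresis; bidirectional fit against DMSO baseline.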

[4] = ATG_EGR_CIS: Attagene CIS-FACTORIAL HepG2 Assay for human Early Growth Response 1 (EGR1) (AID 2282938); conditions: HepG2 Attagene CIS-FACTORIAL EGR reporter mRNA; actives raise or lower the signal
Outline: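 HepG2 cells transiently transfected with cis-element-driven multiplexed reporter units, dosed for 24 h. EGR1-element reporter mRNA quantified by RT-PCR, 6-FAM labelling, HpaI digestion and capillary electrophoresis; bidirectional fit versus DMSO.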

[5] = ATG_M_19_CIS: Attagene CIS-FACTORIAL HepG2 Assay for M19 Transcription Factor (Internal Marker) (AID 2282939); conditions: HepG2 Attagene CIS-FACTORIAL M19 internal marker reporter; actives raise or lower the signal
Outline: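 HepG2 cells transiently transfected with cis-regulated multiple reporter transcription units were dosed for 24 h; reporter mRNA was quantified by RT-PCR, 6-FAM primer-extension labelling, HpaI digestion and capillary electrophoresis, with bidirectional fitting against DMSO baseline.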

[6] = ATG_ERE_CIS: Attagene CIS-FACTORIAL HepG2 Assay for Estrogen Response Element (ERE) (AID 2282940); conditions: HepG2 ERE cis-reporter, Attagene RNA transcript; actives raise or lower the signal
Outline: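 HepG2 cells transiently transfected with cis-promoter-driven multiplexed reporter transcription units report endogenous TF activity. After 24 h compound exposure, reporter mRNA is quantified by RT-PCR with capillary electrophoresis fluorescence; bidirectional fitting versus DMSO baseline.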

[7] = ATG_Ets_CIS: Attagene CIS-FACTORIAL HepG2 Assay for human Erythroblast Transformation Specific (ETS) (AID 2282941); conditions: HepG2 ETS cis-reporter transcription, actives raise or lower the signal
Outline: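 Endogenous transcription factor activity read as reporter mRNA via RT-PCR and capillary electrophoresis, with gain or loss fitted bidirectionally against DMSO. Human HepG2 liver cells, transiently transfected CIS reporter constructs, 24 h exposure.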

[8] = biological target: Hepatocyte nuclear factor 3-beta (Homo sapiens) (UniProt Q9Y261); assay: ATG_FoxA2_CIS: Attagene CIS-FACTORIAL HepG2 Assay for human Forkhead box A2 (FOXA2) (AID 2282942); conditions: HepG2 cis-reporter transcription factor activity, 24 h; actives raise or lower the signal
Hepatocyte nuclear factor 3-beta (Homo sapiens), sequence (Q9Y261 whole entry, looked up): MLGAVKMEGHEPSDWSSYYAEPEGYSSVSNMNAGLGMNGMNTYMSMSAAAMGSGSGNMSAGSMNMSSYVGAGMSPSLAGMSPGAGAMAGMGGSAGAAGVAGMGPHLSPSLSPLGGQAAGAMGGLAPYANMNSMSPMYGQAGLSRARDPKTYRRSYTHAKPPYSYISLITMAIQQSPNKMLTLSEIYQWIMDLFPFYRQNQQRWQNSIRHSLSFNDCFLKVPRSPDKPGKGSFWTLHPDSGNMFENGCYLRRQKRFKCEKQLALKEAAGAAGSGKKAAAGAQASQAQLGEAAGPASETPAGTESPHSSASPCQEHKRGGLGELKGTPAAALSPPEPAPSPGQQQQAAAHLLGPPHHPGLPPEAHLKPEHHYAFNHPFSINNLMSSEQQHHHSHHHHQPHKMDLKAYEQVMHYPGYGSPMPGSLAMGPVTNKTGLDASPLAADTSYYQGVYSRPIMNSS
Outline: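 HepG2 transiently transfected with a multiplexed cis-promoter reporter library read endogenous FOXA2 activity. After 24 h compound exposure, reporter mRNA was quantified by RT-PCR, HpaI digestion and capillary electrophoresis. Bidirectional fit against DMSO.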

[9] = ATG_FoxO_CIS: Attagene CIS-FACTORIAL HepG2 Assay for human Forkhead box O (FoxO) (AID 2282943); conditions: HepG2 Attagene cis-reporter, FoxO element, mRNA; actives raise or lower the signal
Outline: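 Human hepatoma HepG2 cells carry transiently introduced reporter transcription units controlled by cis promoter elements. Chemical treatment lasted 24 h, and mRNA signal was compared with DMSO.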

[10] = ATG_GATA_CIS: Attagene CIS-FACTORIAL HepG2 Assay for human GATA Binding Protein (AID 2282944); conditions: HepG2 GATA cis-element reporter, Attagene multiplex mRNA; actives raise or lower the signal
Outline: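 HepG2 cells transiently transfected with multiplexed cis-element reporter units reflecting endogenous transcription factor activity; reporter mRNA measured after 24 h dosing by RT-PCR, 6-FAM labeling, HpaI digestion and capillary electrophoresis. Bidirectional fitting versus DMSO baseline.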

[11] = ATG_GLI_CIS: Attagene CIS-FACTORIAL HepG2 Assay for human Zinc Finger Protein GLI1 (AID 2282945); conditions: HepG2, Attagene cis-factorial reporter mRNA, GLI element; actives raise or lower the signal
Outline: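 Bidirectional curve fits relative to DMSO, using reporter mRNA levels from RT-PCR plus capillary electrophoresis. Cells were HepG2 transiently carrying cis-regulated reporter constructs, harvested 24 h after dosing.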

[12] = ATG_ISRE_CIS: Attagene CIS-FACTORIAL HepG2 Assay for human Interferon Regulatory Factor 1 (IRF1) binding to an Interferon-Stimulated Response Element (ISRE) (AID 2282948); conditions: HepG2 ISRE cis-reporter (Attagene), mRNA transcription readout; actives raise or lower the signal
Outline: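 Endogenous transcription factor activity read as reporter transcript abundance via RT-PCR and capillary electrophoresis. HepG2 cells transiently transfected, 24 h chemical exposure. Gain or loss fitted against DMSO baseline.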

[13] = ATG_M_32_CIS: Attagene CIS-FACTORIAL HepG2 Assay for M32 Transcription Factor (Internal Marker) (AID 2282949); conditions: HepG2 Attagene cis-factorial M32 reporter, mRNA; actives raise or lower the signal;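 note: background control marker of the multiplexed CIS panel rather than a real target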
Outline: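 HepG2 transfectants (cis-regulated reporter transcription units) dosed 24 h. Reporter mRNA by RT-PCR plus CE, analysed as gain or loss relative to DMSO.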

[14] = biological target: Hypoxia-inducible factor 1-alpha (Homo sapiens) (UniProt Q16665); assay: ATG_HIF1a_CIS: Attagene CIS-FACTORIAL HepG2 Assay for human Hypoxia Inducible Factor 1 (HIF1A) (AID 2282951); conditions: HepG2 Attagene cis-factorial HIF1a reporter transcription; actives raise or lower the signal
Hypoxia-inducible factor 1-alpha (Homo sapiens), sequence (Q16665 whole entry, looked up): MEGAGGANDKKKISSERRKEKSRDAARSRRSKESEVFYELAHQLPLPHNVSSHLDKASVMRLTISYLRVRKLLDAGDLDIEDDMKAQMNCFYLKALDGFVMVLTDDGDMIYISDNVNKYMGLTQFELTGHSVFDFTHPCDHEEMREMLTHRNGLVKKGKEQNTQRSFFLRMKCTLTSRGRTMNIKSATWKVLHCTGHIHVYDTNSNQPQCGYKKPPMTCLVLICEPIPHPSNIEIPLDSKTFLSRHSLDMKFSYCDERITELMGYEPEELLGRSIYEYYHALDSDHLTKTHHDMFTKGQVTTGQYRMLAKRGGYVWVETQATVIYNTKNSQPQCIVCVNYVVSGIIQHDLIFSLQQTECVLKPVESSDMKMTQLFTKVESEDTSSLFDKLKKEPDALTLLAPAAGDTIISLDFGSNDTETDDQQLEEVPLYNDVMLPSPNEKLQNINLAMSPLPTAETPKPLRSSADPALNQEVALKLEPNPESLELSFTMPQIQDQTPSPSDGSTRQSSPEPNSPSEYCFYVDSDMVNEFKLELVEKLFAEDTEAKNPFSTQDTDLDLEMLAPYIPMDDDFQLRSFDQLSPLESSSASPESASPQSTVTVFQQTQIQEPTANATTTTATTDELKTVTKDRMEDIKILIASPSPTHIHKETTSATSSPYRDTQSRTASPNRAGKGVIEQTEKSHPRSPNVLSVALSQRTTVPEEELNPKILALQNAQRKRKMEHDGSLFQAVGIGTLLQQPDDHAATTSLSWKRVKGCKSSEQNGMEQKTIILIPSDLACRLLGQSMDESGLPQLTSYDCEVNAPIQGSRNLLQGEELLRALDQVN
Outline: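 HepG2 cells transiently transfected with multiple cis-regulated reporter transcription units measure endogenous transcription factor activity. After 24 h exposure, reporter mRNA is quantified by RT-PCR with 6-FAM labelling, HpaI digestion and capillary electrophoresis. Bidirectional fitting against DMSO.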

[15] = biological target: Hepatocyte nuclear factor 6 (Homo sapiens) (UniProt Q9UBC0); assay: ATG_HNF6_CIS: Attagene CIS-FACTORIAL HepG2 Assay for human Hepatocyte Nuclear Factor 6 (HNF6) (AID 2282952); conditions: HepG2 Attagene cis-factorial HNF6 reporter transcription; actives raise or lower the signal
Hepatocyte nuclear factor 6 (Homo sapiens), sequence (Q9UBC0 whole entry, looked up, the tested form may be a part): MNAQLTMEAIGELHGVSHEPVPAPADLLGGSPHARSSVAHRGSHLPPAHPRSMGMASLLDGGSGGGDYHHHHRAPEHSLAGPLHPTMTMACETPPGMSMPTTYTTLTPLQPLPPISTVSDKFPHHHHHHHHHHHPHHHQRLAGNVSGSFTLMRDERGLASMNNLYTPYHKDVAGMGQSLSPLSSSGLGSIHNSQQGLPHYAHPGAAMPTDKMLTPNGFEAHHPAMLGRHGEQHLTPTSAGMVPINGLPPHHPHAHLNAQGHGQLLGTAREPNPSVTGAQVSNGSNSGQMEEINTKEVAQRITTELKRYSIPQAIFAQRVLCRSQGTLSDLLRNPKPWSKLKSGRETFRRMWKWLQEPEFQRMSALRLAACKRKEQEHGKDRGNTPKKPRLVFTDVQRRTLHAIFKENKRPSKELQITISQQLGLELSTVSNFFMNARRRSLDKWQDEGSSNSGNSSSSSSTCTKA
Outline: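 First, HepG2 cells were transfected with the multiplexed cis reporter library and dosed with chemical for 24 h. Next, RNA was reverse-transcribed, PCR-amplified and fluorescently labelled. Finally, HpaI-digested fragments were read by capillary electrophoresis.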

[16] = ATG_MRE_CIS: Attagene CIS-FACTORIAL HepG2 Assay for human Metal Responsive Element (MRE) (AID 2282954); conditions: HepG2 MRE cis-reporter transcription, Attagene multiplex; actives raise or lower the signal
Outline: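 Endogenous MRE-dependent transcription read as reporter mRNA in transiently transfected human HepG2 cells at 24 h. RNA reverse-transcribed, PCR-amplified, labelled and resolved by capillary electrophoresis; gain or loss relative to DMSO.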

[17] = ATG_M_06_CIS: Attagene CIS-FACTORIAL HepG2 Assay for M06 Transcription Factor (Internal Marker) (AID 2282950); conditions: HepG2 Attagene CIS-FACTORIAL M06 internal marker reporter; actives raise or lower the signal
Outline: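 HepG2 cells transiently transfected with cis-regulated multiple reporter transcription units were exposed to chemical for 24 h; reporter mRNA was quantified by RT-PCR, 6-FAM primer labelling, HpaI digestion and capillary electrophoresis, fitted bidirectionally against DMSO.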

[18] = biological target: Heat shock factor protein 1 (Homo sapiens) (UniProt Q00613); assay: ATG_HSE_CIS: Attagene CIS-FACTORIAL HepG2 Assay for human Heat Shock Transcription Factor 1 (HSE) (AID 2282953); conditions: HepG2 HSE cis-reporter, Attagene RNA transcription; actives raise or lower the signal
Heat shock factor protein 1 (Homo sapiens), sequence (Q00613 whole entry, looked up): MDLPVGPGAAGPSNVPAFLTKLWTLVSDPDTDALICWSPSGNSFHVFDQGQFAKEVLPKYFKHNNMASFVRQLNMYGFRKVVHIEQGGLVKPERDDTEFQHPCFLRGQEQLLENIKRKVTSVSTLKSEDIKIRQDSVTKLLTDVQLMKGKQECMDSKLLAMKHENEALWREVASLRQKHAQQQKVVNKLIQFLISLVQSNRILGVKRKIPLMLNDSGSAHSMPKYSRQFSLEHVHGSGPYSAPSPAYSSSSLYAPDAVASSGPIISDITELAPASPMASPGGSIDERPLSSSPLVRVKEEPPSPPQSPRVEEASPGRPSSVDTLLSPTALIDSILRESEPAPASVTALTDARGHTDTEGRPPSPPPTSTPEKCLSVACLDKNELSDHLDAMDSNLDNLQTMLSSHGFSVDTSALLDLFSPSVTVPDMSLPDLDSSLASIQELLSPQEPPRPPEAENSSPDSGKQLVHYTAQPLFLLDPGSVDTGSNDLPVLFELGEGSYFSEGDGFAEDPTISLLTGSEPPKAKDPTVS
Outline: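 HepG2 cells transiently transfected with multiple reporter transcription units under cis-regulatory promoter control, measuring endogenous transcription factor activity. After 24 h chemical exposure, reporter mRNA quantified by RT-PCR, fluorescent labelling, HpaI digestion and capillary electrophoresis; bidirectional fit versus DMSO.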

[19] = biological target: Bile acid receptor (Homo sapiens) (UniProt Q96RI1); assay: ATG_IR1_CIS: Attagene CIS-FACTORIAL HepG2 Assay for human Nuclear Receptor Subfamily 1 Group H Member 4 (NR1H4), IR1 submotif (AID 2282946); conditions: IR1 reporter transcription, actives raise or lower the signal
Bile acid receptor (Homo sapiens), sequence (Q96RI1 whole entry, looked up): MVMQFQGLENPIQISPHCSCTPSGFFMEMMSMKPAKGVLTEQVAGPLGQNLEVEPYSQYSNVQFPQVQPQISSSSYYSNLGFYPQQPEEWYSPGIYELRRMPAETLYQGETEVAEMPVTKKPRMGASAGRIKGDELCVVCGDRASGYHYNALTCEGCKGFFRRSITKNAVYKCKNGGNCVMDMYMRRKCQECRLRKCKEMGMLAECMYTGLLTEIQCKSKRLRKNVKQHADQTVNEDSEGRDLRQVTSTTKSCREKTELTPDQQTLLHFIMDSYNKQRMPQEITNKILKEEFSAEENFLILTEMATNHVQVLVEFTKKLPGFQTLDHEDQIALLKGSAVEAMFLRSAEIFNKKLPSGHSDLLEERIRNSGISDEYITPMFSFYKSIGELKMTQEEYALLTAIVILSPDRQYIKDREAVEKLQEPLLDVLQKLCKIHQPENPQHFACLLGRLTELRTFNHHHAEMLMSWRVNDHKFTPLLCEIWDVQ
Outline: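 HepG2 cells transiently transfected with multiplexed cis-element reporter units read endogenous transcription factor activity. After 24 h compound exposure, reporter mRNA was quantified by RT-PCR, fluorescent labelling, HpaI digestion and capillary electrophoresis; bidirectional fitting versus DMSO baseline.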

Measured: AC50

Transcription factor E2F1 (Homo sapiens), sequence (Q01094 whole entry, looked up): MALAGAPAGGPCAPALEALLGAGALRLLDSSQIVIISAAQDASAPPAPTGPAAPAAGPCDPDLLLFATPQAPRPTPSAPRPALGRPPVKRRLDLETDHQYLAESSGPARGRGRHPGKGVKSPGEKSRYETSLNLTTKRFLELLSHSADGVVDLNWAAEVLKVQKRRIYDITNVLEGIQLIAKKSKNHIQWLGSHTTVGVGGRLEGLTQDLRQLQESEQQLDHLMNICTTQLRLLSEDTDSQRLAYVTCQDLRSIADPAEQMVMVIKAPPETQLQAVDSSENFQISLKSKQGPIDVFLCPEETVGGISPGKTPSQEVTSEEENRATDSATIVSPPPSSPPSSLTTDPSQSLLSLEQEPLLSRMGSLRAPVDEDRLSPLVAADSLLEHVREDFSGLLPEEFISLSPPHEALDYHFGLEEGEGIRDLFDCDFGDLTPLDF

CCOC(=O)C=Cc1ccccc1
inactive: [1] | [2] | [3] | [4] | [5] | [6] | [7] | [8] | [9] | [10] | [11] | [12] | [13] | [14] | [15] | [16]

CCCCCCOc1ccc(O)cc1
inactive: [1] | [2] | [3] | [4] | [5] | [7] | [8] | [9] | [10] | [11] | [12] | [17] | [14] | [15]
active: [6] 2.79 µM | [18] 11.3 µM | [16] 47.7 µM

CC(=O)CCC=C(C)CCC=C(C)C
inactive: [1] | [2] | [3] | [4] | [5] | [6] | [7] | [8] | [9] | [10] | [11] | [12] | [13] | [17] | [15] | [18] | [16]

CC(CO)c1ccccc1 (stereo not given)
inactive: [1] | [2] | [3] | [4] | [5] | [6] | [7] | [8] | [9] | [10] | [11] | [12] | [17] | [14] | [15] | [18]

CCC(C)(C)C1CCC(=O)CC1
inactive: [1] | [2] | [3] | [4] | [5] | [7] | [8] | [9] | [10] | [11] | [12] | [13] | [17] | [15] | [18] | [16]
active: [6] 16.7 µM

N=C1N=C(N)c2ccccc21
inactive: [1] | [2] | [3] | [4] | [5] | [7] | [8] | [9] | [11] | [13] | [17] | [14] | [15] | [18]
active: [6] 18.1 µM | [12] 74.1 µM

CCOc1ccc(NC(C)=O)cc1
inactive: [1] | [2] | [3] | [4] | [5] | [6] | [7] | [8] | [9] | [11] | [19] | [12] | [13] | [17] | [14] | [15] | [18] | [16]

[Cu+]
inactive: [1] | [2] | [3] | [4] | [5] | [6] | [7] | [8] | [9] | [10] | [11] | [13] | [17] | [14] | [15] | [18]
active: [16] 1.09 µM

CC1=CCC(C(C)C)=CC1
active: [13] 69.4 µM
inactive: [1] | [2] | [3] | [4] | [5] | [6] | [7] | [8] | [9] | [11] | [12] | [17] | [14] | [15] | [18]

From PubChem BioAssay (EPA / NIEHS)
